Assay outcomes from PubChem BioAssay.
Compounds with a hit are over-represented: about 3.9% of the library has one in this group of screens.
aSyn UTR inh = MLPCN primary screen, SNCA 5' untranslated region. 300,000 compounds, 0.82% hits. inhibition, % (tested at 7.5 µM). alpha-synuclein 5'UTR reporter, inhibitor activity; in the data active = inhibition above about 60%;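 also: H4 neuroglioblastoma cells stably carrying SNCA 5'UTR luciferase fusion; 0% = DMSO wells and 100% = positive control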
TWEAK Fn14 block = inhibitors of TWEAK-Fn14 signaling, primary screen, luciferase reporter cells, uHTS; inhibition, % at 10 µM; 360,000 compounds, 2% hits; AID 1159606, 2016; TWEAK-stimulated Fn14 reporter cells, luciferase luminescence, 8 h; in the data active = inhibition above about 50%
HIF-2a inh = HIF-2a reporter inhibitors, primary screen, luminescence, 786-0 RCC cells. 786-0 RCC cells HIF-2a reporter, luciferase luminescence, overnight. inhibition, % at 18.8 µM. 360,000 compounds, 0.72% hits;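 active = inhibition of the luminescence signal of 40% or more relative to plate controls, in a single-dose primary screen at 18.75 µM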
C8 TRAIL sens = viability loss with TRAIL in NB7+C8 cells, primary screen, TRAIL sensitizer project, cell-based, ATPlite luminescence; inhibition (viability loss, TRAIL sensitization), % at 10 µM; 360,000 compounds, 1% hits; AID 624354, 2012;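 active = compounds causing at least 50% loss of cell viability in the single-dose screen, relative to plate controls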
TROY signal inh = inhibitors of TROY-driven NF-kB signaling, primary screen, Q293 LMP1-TROYcd cells, NF-kB luciferase, uHTS; Q293 LMP1-TROYcd NF-kB luciferase reporter, 4 h; 360,000 compounds, 0.98% hits; AID 1347056, 2019; inhibition, % at 10 µM;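 active = compounds whose plate-normalised and pattern-corrected inhibition of the luciferase reporter signal at the single screening dose is 50% or more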
HSP90 inh = HSP90 inhibitors, primary screen, cell lysate, luminescence; Heat shock protein HSP 90 (rabbit reticulocyte lysate; luciferase refolding); Rabbit reticulocyte lysate, luciferase refolding luminescence, 3 h; inhibition, % at 5.6 µM; AID 1789, 2009; 290,000 compounds, 0.91% hits;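 active = inhibition above the screen-wide mean plus 3 SD, computed separately per campaign, cut at about 16% in these data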;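 also: 0% = DMSO wells and 100% = 60 µM geldanamycin wells; inhibitors lower the luminescence because luciferase stays unfolded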
Numbers without * were called inactive; . = no result given.

SMILES	aSyn UTR inh	TWEAK Fn14 block	HIF-2a inh	C8 TRAIL sens	TROY signal inh	HSP90 inh
Cn1c(N)c(C(=O)CSc2nn(-c3ccccc3)c(=S)s2)c(=O)n(C)c1=O	.	54.1*	-13.1	22.1	58.2*	.
C#CCOCCOCCOCCNc1nc(N2CCN(C(=O)[C@H](CCC(=O)O)n3cc(C(N)CC(C)C)nn3)CC2)nc(N2CCN(C(=O)[C@H](CCC(=O)O)n3cc(C(N)CC(C)C)nn3)CC2)n1 (stereo partly drawn)	-5.0	17.1	2.5	-8.1	1.6	16.6*
Clc1ccc2c(-c3ccccc3)nc(-c3cccs3)nc2c1	.	-31.6	-0.9	-0.1	-21.7	.
Cc1nc([N+](=O)[O-])c(Sc2nc3ccc([N+](=O)[O-])cc3[nH]2)n1Cc1ccccc1	6.5	80.5*	18.8	9.1	34.2	4.9
Cc1ccc(-n2c(C)cc(/C=c3/sc4nc5ccccc5n4c3=O)c2C)cc1	66.7*	.	.	.	.	1.5
Cc1cc(N)n(-c2cc(C)c3ccccc3n2)n1	-118.1	-8.0	-201.2	60.0*	-43.3	3.6
COc1cc(C)c(N(C(C)=O)c2ccccc2)c(C)c1	8.1	-9.2	20.8	4.9	18.6	5.0
CC1(Cc2ccc3c(c2)OCO3)C(=O)Nc2ccc(-c3cccc(C(F)(F)F)c3)cc21 (stereo not drawn)	.	102.7*	5.3	7.5	6.2	.
O=C1c2ccccc2C(c2nnnn2-c2ccc3c(c2)OCCO3)N1CCCN1CCOCC1 (stereo not drawn)	.	3.1	-25.3	-12.5	-6.5	.
COC(=O)c1ccccc1NC(=S)NC(=O)c1ccc2ccccc2c1	6.6	6.4	-13.3	-5.7	-2.1	-3.2
O=C(Nc1ccccc1Cl)c1cc(C2CCCCN2S(=O)(=O)c2ccc(F)cc2F)on1 (stereo not drawn)	.	-3.9	-11.5	4.2	-3.8	.
COc1ccc(N2C(=O)C(C)(C)C2c2c(O)ccc3ccccc23)cc1 (stereo not drawn)	4.9	15.3	18.9	0.4	24.9	16.6*
CN(C)c1ccc(NC2=C(Cl)C(=O)c3ccccc3C2=O)cc1	-116.1	102.0*	96.5*	70.3*	42.5	0.7
COc1ccc(OC)c2sc(N3CCc4ccccc4C3)nc12	14.9	-16.0	-114.9	16.7	-24.1	2.4
O=C(COc1ccccc1Cl)Nc1ccc(Cl)cn1	-54.8	2.2	-193.1	50.3*	-57.8	-0.8
COc1cc(C(=O)Oc2ccccc2/C=N/NC(=O)c2ccc(C)c(Cl)c2)cc(OC)c1OC	84.3*	-37.6	-6.0	40.8	1.0	-5.6
CCCCNCCCOc1ccc(C)cc1Br	6.6	13.7	4.9	0.9	-6.5	5.3
CC(C)c1nc(=S)n(-c2ccccc2)[nH]1	1.9	22.5	12.6	-4.3	67.7*	1.0
COc1cc(NC(=O)CSc2nnc(-c3cc(C)on3)o2)cc(OC)c1	-14.3	1.9	10.9	-11.2	7.1	1.5
Cc1ccc(N(C)S(=O)(=O)c2cccc(C(=O)OCC(=O)c3c(N)n(C)c(=O)n(C)c3=O)c2)cc1	.	38.4	16.1	-0.1	51.6*	.
CCc1nnc(NC(=O)CC(=O)Nc2ccccc2C(=O)O)s1	28.2	36.5	19.7	7.7	-15.0	-1.3
Fc1ccc(N=C2NN=C(c3cc(F)ccc3F)CS2)cc1	.	-26.3	-161.0	14.6	-114.8	-1.0
COC(=O)c1ccccc1OCCOc1ccccc1C(=O)OC	-5.2	10.9	1.4	3.5	1.8	-3.2
CCCSc1nc(C)c(-c2csc(C(C#N)=C3CCCC3)n2)cc1C#N	-4.3	64.3*	5.9	-36.4	-9.6	2.8
COc1cc(CNCCN2CCOCC2)ccc1OCc1ccccc1Cl	-19.5	101.1*	-4.2	16.5	.	2.5
CC(C)(C)C(C(=O)NC1CCCC1)N1CCN(c2ncccc2C#N)CC1 (stereo not drawn)	.	.	8.9	-6.5	.	.
CC(=O)c1ccc(NC(=O)c2onc(C)c2Cl)cc1	-51.7	2.1	-131.0	41.6	-29.9	-4.8
CNS(=O)(=O)c1ccc(CNC[C@H]2O[C@@H](n3ccc(N)nc3=O)[C@H](O)[C@@H]2O)cc1	.	-46.2	1.1	-19.5	-13.6	.
CN(C)c1ccc(-c2noc(-c3ccccc3O)n2)cc1	71.4*	75.8*	-143.7	40.5	26.9	3.4
